Data on six molecules can be found in PubChem BioAssay (NCATS).

The nature of test [1]: qHTS profiling for inhibitors of Plasmodium falciparum (3D7) proliferation (AID 743322; call rule not given here;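 also: infected erythrocytes exposed to compound for 72 h before lysis; 100% = DMSO vehicle wells and 0% = 0.29 µM artemisinin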). The following applies: P. falciparum 3D7 proliferation; at 28.7 µM (top of the series) unless noted. The procedure, abridged:
(§1)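 Parasite DNA was quantified by SYBR Green I fluorescence (ex 485, em 535 nm) after overnight lysis in saponin/Triton buffer at room temperature. Cultures at 0.3% parasitemia and 2.5% hematocrit were first exposed to compound for 72 h at 37 C; signals were normalised to artemisinin (0.29 uM) and vehicle wells.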
On the technique in general: qHTS replaces the single test concentration by a dilution series.

Test [2] can be described thus: qHTS profiling for inhibitors of Plasmodium falciparum (HB3) proliferation (AID 743324).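 Also: 100% = DMSO vehicle wells and 0% = artemisinin-treated control wells.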 The following applies: Plasmodium falciparum HB3 blood-stage proliferation; at 28.7 µM (top of the series) unless noted. The procedure, abridged: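 SYBR Green fluorescence (485 ex/535 em) of lysed cultures, incubated overnight at room temperature in the dark, quantifies parasite DNA. Infected erythrocytes at 0.3% parasitemia and 2.5% hematocrit were exposed 72 h; values normalized to DMSO and 0.29 uM artemisinin controls.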

A short description of test [3]: qHTS profiling of the MIPE4 collection as inhibitors of Plasmodium falciparum (3D7) proliferation (AID 743344; call rule not given here;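 also: scaled between DMSO vehicle wells and 0.29 µM artemisinin as full inhibition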). The following applies: P. falciparum 3D7 in erythrocytes, SYBR Green DNA fluorescence, 72 h; at 28.5 µM (top of the series) unless noted. The procedure, abridged:
as §1

The nature of test [4]: qHTS profiling of the MIPE4 collection as inhibitors of Plasmodium falciparum (DD2) proliferation (AID 743345; call rule not given here). The following applies: P. falciparum Dd2 in erythrocytes, SYBR Green DNA, 72 h; at 28.5 µM (top of the series) unless noted. The procedure, abridged:
as §1

Test [5] is described as follows: qHTS profiling of the MIPE4 collection as inhibitors of Plasmodium falciparum (DD2) proliferation (Rep 2) (AID 743346; call rule not given here). The following applies: P. falciparum Dd2 in erythrocytes, SYBR Green DNA, 72 h; at 28.5 µM (top of the series) unless noted. Summed up: as §1
Test [6] is described as follows: qHTS profiling of the MIPE4 collection as inhibitors of Plasmodium falciparum (HB3) proliferation (AID 743347; call rule not given here;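 also: plate controls were DMSO vehicle wells for no effect and artemisinin wells for full effect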). The following applies: P. falciparum HB3 in erythrocytes, SYBR Green DNA, 72 h; at 28.5 µM (top of the series) unless noted. Summed up:
as §1

A short description of test [7]: Cell Proliferation Assay Versus the ED40515 IL2 Dependent ATL cell lines (AID 1053195; calls by dose curve). The following applies: ED40515 IL2-dependent ATL cells. Summed up:
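CellTiter-Glo luminescence (15 min, RT) measured viability after 48 hours at 37C; cells were ED40515 +IL2, 1000/well, in phenol red-free RPMI with 5% FBS. Controls: DMSO and 9.2 uM bortezomib.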

A short description of test [8]: High-throughput drug toxicity screening in the BPDCN cell line Gen2.2 (AID 1224824; call rule not given here;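 also: cells exposed to compounds for 48 h before reading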). The following applies: Gen2.2 BPDCN cells; at 45.8 µM (top of the series) unless noted. The procedure, abridged:
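CellTiter-Glo luminescence after 48 h compound exposure of Gen2.2 cells; percent activity set with DMSO as 100% and bortezomib (9.2 uM final) as 0%. Cells seeded at 500 per well, RPMI + 10% FBS, 37 °C.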

Test [9] in a line: High-throughput drug toxicity screening in the BPDCN cell line Cal-1 (AID 1224825; call rule not given here). The following applies: Cal-1 BPDCN cell viability, qHTS; at 45.8 µM (top of the series) unless noted. Summed up:
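Percent activity derived from CellTiter-Glo luminescence, scaling DMSO to 100% and 9.2 uM final bortezomib to 0%. BPDCN Cal-1 cells (500/well, RPMI plus 10% FBS) incubated with compounds 48 hours at 37C before reading.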

The nature of test [10]: qHTS assay for measurement of the activity of small molecule inhibitors on Zika virus induced Caspase-3 activity in human iPSC derived neural progenitor cells (hNPCs) (AID 1224857). Also: nearly all actives have a fitted effect of over 65% in size. Also: potency is read from the fitted curve at half-maximal effect. The procedure, abridged:
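In medium with heparin 2 ug/ml and cyclopamine 2 uM, hNPCs (350 cells/well) received compound for one hour and then Zika virus at 2 FFU/cell; caspase activity was measured by Caspase-Glo 3/7 luminescence 6 h post-infection.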

The nature of test [11]: qHTS assay for measurement of the activity of small molecule inhibitors on Zika virus induced Caspase-3 activity in human astrocytoma cells (AID 1224859). Also: potency is read from the fitted curve at half-maximal effect. The procedure, abridged: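 A cell-based luminescent caspase-3/7 assay used SNB-19 cells infected with ZIKV (2 FFU/cell) for 6 h following 1 h compound pretreatment.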
Test [12] is described as follows: qHTS Screen of the MIPE 4.0 Collection Against Ewings Sarcoma (RDES) (AID 1259252). Also: nearly all actives have a fitted effect of over 35% in size. Also: potency is read from the fitted curve at half-maximal effect. The procedure, abridged:
(§2)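 Cells plated in serum-containing RPMI (5% FBS) and treated with compound dilutions for 48 h. Readout luminescent viability; normalization relied on vehicle (no inhibition) and media-only columns (full inhibition).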

The nature of test [13]: qHTS Screen of the MIPE 4.0 Collection Against Ewings Sarcoma (TC71) (AID 1259253). Also: nearly all actives have a fitted effect of over 40% in size. Also: potency is read from the fitted curve at half-maximal effect. The procedure, abridged: as §2
A short description of test [14]: qHTS Screen of the MIPE 4.0 Collection Against Ewings Sarcoma (EW8) (AID 1259255). Also: nearly all actives have a fitted effect of over 35% in size. Also: potency is read from the fitted curve at half-maximal effect.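 As to viability: 100% = DMSO-treated cells and 0% = medium-only wells without cells.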 Summed up: as §2
Test [15] in a line: qHTS Screen of the MIPE 4.0 Collection Against Ewings Sarcoma (TC32) (AID 1259256). Also: nearly all actives have a fitted effect of over 45% in size. Also: potency is read from the fitted curve at half-maximal effect. The procedure, abridged: as §2
A short description of test [16]: Identifying Small Molecule Inhibitors of Pancreatic Cancer Stem Cells (A2780, Spheroid) (AID 1259357). Also: potency is read from the fitted curve at half-maximal effect.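 Also: spheroids pre-formed over 14 days in stem cell medium on hydrogel; compound exposure lasted 48 h before the ATP luminescence read.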 The following applies: Potency: A2780 spheroid viability. The procedure, abridged: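 Spheroids grown 14 days in stem cell media on hydrogel-coated nonadherent plates; 2D lines seeded directly. Compounds added after 4 h attachment, 48 h at 37C, 5% CO2; CellTiter-Glo luminescence normalized to DMSO (no inhibition) and no-cell wells (full inhibition).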

Test [17] is described as follows: qHTS profiling for inhibitors of Plasmodium falciparum (DD2) proliferation (AID 743323; call rule not given here). The following applies: lower = more inhibition; at 28.7 µM (top of the series) unless noted. The procedure, abridged:
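Parasite DNA quantified by SYBR Green fluorescence (ex 485, em 535 nm) after saponin/Triton lysis and overnight dark incubation. Cultures: 0.3% parasitemia, 2.5% hematocrit, 72 h, 37 C; data scaled between DMSO and 0.29 uM artemisinin.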

Records with an inconclusive call do not appear. The source made the active and inactive calls. Unless noted, calls follow the shape of the dose curve; as a rule, active = well fitted curve in the direction sought with a large enough effect; inconclusive = small, poorly fitted or top-dose-only effect, or another doubt; inactive = no such curve, though single readings can be large; an effect the other way counts as inactive or inconclusive.

As for `Oc1cccc(-c2nc(N3CCOCC3)c3oc4ncccc4c3n2)c1`, the remaining parasite growth % (stronger effect = lower value) in test [1] was -0.106%. In addition, the remaining proliferation (% of control), lower = more inhibition in [2] came to 1.45%. For the same molecule, in test [3], the parasite growth, % of DMSO control stood at 6.68% [at 57.5 µM]. The parasite growth remaining, % of DMSO control (lower = more inhibition) in test [4] was found to be 8.08% [at 57.5 µM]. In test [5], the parasite growth, % of control (lower = inhibition) was 21.1% [at 57.5 µM]. In [6], the growth, % of control was 5.67% [at 57.5 µM]. Also, the Potency was 743 nM (active) in test [7]; 960 nM (active) in test [12]; 152 nM (active) in test [13]; 429 nM (active) in test [14]; 76.2 nM (active) in test [15]; 833 nM (active) in test [16]. Further, in test [8], the cell viability, % of control (lower = more cytotoxic) is 8.19% [at 92.2 µM]. The viability (% of control) in test [9] was 17.8% [at 92.2 µM]. Besides, the Potency entry in [10] and in test [11] was “inactive” throughout.

As to `O=C(O)CCc1ccc(NCc2cccc(Oc3ccccc3)c2)cc1`, the remaining parasite growth % (stronger effect = lower value) in test [1] was found to be 29.5%. Besides, in [2], the remaining proliferation (% of control), lower = more inhibition is 98.6%. In test [3], the parasite growth, % of DMSO control is 93.6%. In test [4], the parasite growth remaining, % of DMSO control (lower = more inhibition) was 87.8%. The parasite growth, % of control (lower = inhibition) in test [5] turned out to be 210%. In [6], this molecule had a growth, % of control of 76.8%. Further, the Potency in [7] was 83.3 nM (active). In addition, in [8], the cell viability, % of control (lower = more cytotoxic) is 132%. In addition, in [9], the viability (% of control) is 108%. For the same molecule, the Potency result in [10], in [11], in [12], in test [13], in test [14] and in test [15] was “inactive” each time.

With `CCc1cc(Nc2nccc(-c3c(-c4ccc(OC)c(C(=O)Nc5c(F)cccc5F)c4)nc4ccccn34)n2)c(OC)cc1N1CCC(N2CCN(S(C)(=O)=O)CC2)CC1`, in test [1], the remaining parasite growth % (stronger effect = lower value) is -0.479%. The molecule also showed an activity, percent of control in test [17] of 0.369%. In addition, the remaining proliferation (% of control), lower = more inhibition in test [2] is -0.677%. The parasite growth, % of DMSO control in test [3] was 4.93%. Also, the parasite growth remaining, % of DMSO control (lower = more inhibition) in [4] came out at 6.42%. In addition, the parasite growth, % of control (lower = inhibition) in test [5] was 14.9%. The same molecule yielded a growth, % of control in [6] of 4.27%. Besides, the Potency in [7] was 1660 nM (active); in test [12], 26400 nM (active); in test [13], 18700 nM (active); in test [14], 18700 nM (active); in test [15] it was 16600 nM (active). Besides, the cell viability, % of control (lower = more cytotoxic) in test [8] was 179%. In addition, in test [9], the viability (% of control) turned out to be 79.3%. The Potency result in test [10] and in [11] was “inactive” each time.

In the case of `Cc1n[nH]c(C)c1Cc1sc2c(c1C(=O)N1C[C@H](O)CO1)c(=O)n(C)c(=O)n2CC(C)C`, the remaining parasite growth % (stronger effect = lower value) in test [1] turned out to be 111%. The activity, percent of control in test [17] was determined as 99.9%. The remaining proliferation (% of control), lower = more inhibition in [2] is 81.9%. The molecule further came in with a parasite growth, % of DMSO control in test [3] of 161%. In addition, the parasite growth remaining, % of DMSO control (lower = more inhibition) in [4] is 107%. For the same molecule, the parasite growth, % of control (lower = inhibition) in test [5] is 86.3%. The results for the Potency in test [7], in test [13] and in test [15] were 1.9 nM (active), 166 nM (active) and 105 nM (active), respectively. In [8], the cell viability, % of control (lower = more cytotoxic) is 109%. In addition, the viability (% of control) in test [9] turned out to be 96.6%. In addition, the Potency entry in [10], in test [11], in test [12], in [14] and in [16] was “inactive” in each case.

In the case of `CCn1c(-c2nonc2N)nc2cnc(Oc3cccc(NC(=O)c4ccc(OCCN5CCOCC5)cc4)c3)cc21`, in test [1], the remaining parasite growth % (stronger effect = lower value) came out at 15.3%. Also, the activity, percent of control in [17] was found to be 20.7%. The remaining proliferation (% of control), lower = more inhibition in [2] amounted to 14.7%. In [3], this molecule returned a parasite growth, % of DMSO control of 13.1%. In test [4], the parasite growth remaining, % of DMSO control (lower = more inhibition) stood at 57.9%. For the same molecule, the parasite growth, % of control (lower = inhibition) in test [5] is 22.1%. This molecule also returned a growth, % of control in test [6] of 3.64%. In addition, the Potency was 590 nM (active) in test [7]; 5900 nM (active) in test [12]; 13200 nM (active) in [13]; 11800 nM (active) in test [14]; 5900 nM (active) in test [15]. The cell viability, % of control (lower = more cytotoxic) in test [8] was 84.4%. The viability (% of control) in [9] is 33.2%. In addition, the Potency result in test [10] and in test [11] was “inactive” in each case.

Turning to `COc1ccc(CC2=NN3C([C@@H](CCc4ccccc4)[C@@H](C)O)=NC(C)C3C(=O)N2)cc1OC` (stereo not given in full), the remaining parasite growth % (stronger effect = lower value) in test [1] came to 71.5%. Further, the activity, percent of control in test [17] was 64.6%. For the same molecule, in test [2], the remaining proliferation (% of control), lower = more inhibition is 17.1%. Moreover, the parasite growth, % of DMSO control in test [3] came to 87.2%. Further, the parasite growth remaining, % of DMSO control (lower = more inhibition) in [4] amounted to 99.9%. For the same molecule, in test [5], the parasite growth, % of control (lower = inhibition) was 46.9%. The molecule further had a growth, % of control in [6] of 82%. The Potency in test [7] is 10500 nM (active); in test [10] it was 9350 nM (active); in test [11] it was 10500 nM (active). Besides, the cell viability, % of control (lower = more cytotoxic) in [8] was found to be 276%. Besides, in test [9], the viability (% of control) was 115%. Besides, the Potency entry in test [12], in test [13], in test [14] and in [15] was “inactive” in each case.
